Results taken from PubChem BioAssay.
Where “and” joins values, the source holds several entries; their conditions need not be identical. Equal values may be shown once. Calls of active or inactive are those of the source.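 How the source made its calls, unless noted: active means thallium flux through the channel raised or lowered by more than 3 SD from vehicle-only wells, actives on both sides; inactive means the rest.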

Tests used:
[1] = P. berghei load reduction in hepatocytes – cell-based, HepG2, luciferase luminescence, HepG2 viability, primary screen (AID 624349; in the data active means parasite load remaining mostly below about 12%, no sharp cut-off; inactive means mostly above about 10%;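 further: 100% = mean of DMSO negative control wells on the same plate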); settings: P. berghei liver stage in HepG2, luciferase luminescence, concentration not given here; parasite load remaining: stronger effect = lower value; viability: measured here: HepG2 viability without parasites
[2] = signal quenchers or enhancers, Cy5 substrate/SSB – biochemical, NIH Clinical Collection, E. coli SSB, artefact control for HCV NS3 helicase inhibitor project (AID 743268; call rule not given here); settings: Cy5-oligo bound E. coli SSB, fluorescence interference
[3] = test system: Hepatitis C virus NS3 helicase; assay: blockers of NS3h binding to DNA – biochemical, fluorescence polarization, NIH Clinical Collection, primary screen (AID 743270; call rule not given here); settings: NS3 helicase binding to Cy5-dT15 DNA, stronger effect = higher value, concentration not given here
[4] = target: Single-stranded DNA-binding protein (Escherichia coli (strain K12)) (UniProt P0AGE0); assay: SSB-ssDNA binding inhibitors – biochemical, fluorescence polarization, NIH Clinical Collection, counter-screen for HCV NS3 helicase inhibitor project (AID 743271; in the data active means inhibition above about 28%); settings: E. coli SSB-DNA binding, stronger effect = higher value, concentration not given here
[5] = compounds distorting NS3 helicase fluorescence signal – biochemical, NIH Clinical Collection, artefact control for HCV NS3 helicase inhibitor project (AID 743272; call rule not given here;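 further: HCV NS3 helicase with a Cy5 labelled single stranded DNA probe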); settings: fluorescence interference counterscreen, HCV NS3 helicase assay; stronger effect = lower value
[6] = modulation of C. elegans fzo-1 (AID 1259413; call rule not given here;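 further: fzo-1 mutant C. elegans worms in liquid wells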); settings: C. elegans fzo-1 modulator screen, mean read-out; stronger effect = higher value
[7] = viability loss with induced miR-34 in A549 – imaging, A549 dox-inducible miR-34, nuclei and caspase counts, primary screen (AID 1347080;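 active means compounds whose cell count with miR-34 switched on is under 0.7 times the count with it off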); settings: A549 miR-34 inducible, Hoechst nuclei count, 48 h
F380Y = assay: BK channel mutant inhibitors and activators – cell-based, U2OS BacMam, thallium flux, beta subunits, selectivity assay, profiling panel (AID 1259406); settings: U2OS BacMam BK variants, at 30 µM;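 further: initial slope of Thallos dye fluorescence rise after thallium is added; log ratio against the mean of 0.3% DMSO vehicle wells on the same plate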
F380Y/beta1 = assay: as above; settings: U2OS BacMam BK variants, at 30 µM
F380Y/beta2Delta = assay: as above; settings: U2OS BacMam BK variants, at 30 µM
F380Y/beta4 = assay: as above; settings: U2OS BacMam BK variants, at 30 µM
[8] = target: Calcium-activated potassium channel subunit alpha-1 (Homo sapiens) + Leucine-rich repeat-containing protein 26 (Homo sapiens) (UniProt Q12791+Q2I0M4); assay: as above; settings: U2OS BacMam BK variants, F380Y/Slo1WT/gamma1, at 30 µM
Sequence of Calcium-activated potassium channel subunit alpha-1 (Homo sapiens) + Leucine-rich repeat-containing protein 26 (Homo sapiens) (Q2I0M4 whole entry, looked up, one chain of several): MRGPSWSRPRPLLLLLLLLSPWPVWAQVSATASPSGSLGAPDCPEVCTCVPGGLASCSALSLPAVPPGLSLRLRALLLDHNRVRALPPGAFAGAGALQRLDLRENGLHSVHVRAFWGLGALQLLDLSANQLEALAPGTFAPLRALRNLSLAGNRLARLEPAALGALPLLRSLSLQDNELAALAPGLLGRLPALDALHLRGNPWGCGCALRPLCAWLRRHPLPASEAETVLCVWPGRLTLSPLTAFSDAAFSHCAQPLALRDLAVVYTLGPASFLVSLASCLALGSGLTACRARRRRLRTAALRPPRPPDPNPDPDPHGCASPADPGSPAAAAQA

R275C = assay: as above; settings: U2OS BacMam BK variants, at 30 µM
R275C/beta1 = assay: as above; settings: U2OS BacMam BK variants, at 30 µM
R275C/beta2Delta = assay: as above; settings: U2OS BacMam BK variants, at 30 µM
R275C/beta4 = assay: as above; settings: U2OS BacMam BK variants, at 30 µM
R275C/Slo1WT/beta2 = assay: as above; settings: U2OS BacMam BK variants, at 30 µM
[9] = stronger effect = lower value, cell number ratio, induced over uninduced
[10] = measured here: relative caspase fold change +Dox/-Dox
[11] = measured here: total cells with miR-34 induction, stronger effect = lower value
[12] = measured here: total cells without miR-34 induction

## CC(N)(Cc1ccc(O)c(O)c1)C(=O)O (centres undefined)
[1]
  parasite load remaining: 67.7% (inactive)
  viability: 87.8%
[2]
  fluorescence ratio: 0.1 (active)
[3]
  inhibition: -3.18% (inactive)
[4]
  inhibition: -0.48% (inactive)
[5]
  fluorescence ratio: 0.96 (inactive)
[6]
  mean signal: 264 (inactive)
[7]; [9]
  fold change: 1.03 (inactive) and 1.02 (inactive)
[7]; [10]
  fold change: 0.522 and 3.64
[7]; [11]
  cell count: 9990 and 9950
[7]; [12]
  cell count: 9680 and 9750
F380Y
  log fold change Tl+ flux: -0.0268 (inactive)
F380Y/beta1
  log fold change Tl+ flux: -0.0706 (inactive)
F380Y/beta2Delta
  log fold change Tl+ flux: -0.0381 (inactive)
F380Y/beta4
  log fold change Tl+ flux: -0.00847 (inactive)
[8]
  log fold change Tl+ flux: -0.0181 (inactive)
R275C
  log fold change Tl+ flux: -0.0316 (inactive)
R275C/beta1
  log fold change Tl+ flux: -0.0727 (inactive)
R275C/beta2Delta
  log fold change Tl+ flux: -0.00349 (inactive)
R275C/beta4
  log fold change Tl+ flux: -0.0805 (inactive)
R275C/Slo1WT/beta2
  log fold change Tl+ flux: -0.125 (active)

## CC1(C)SC2C(NC(=O)C(N)c3ccccc3)C(=O)N2C1C(=O)O (centres undefined)
[1]
  parasite load remaining: 64.5% (inactive)
  viability: 97.1%
[2]
  fluorescence ratio: 1.05 (inactive)
[3]
  inhibition: -3.18% (inactive)
[4]
  inhibition: -3.53% (inactive)
[5]
  fluorescence ratio: 1.03 (inactive)
[6]
  mean signal: 248 (inactive)
[7]; [9]
  fold change: 0.924 (inactive)
[7]; [10]
  fold change: 1.56
[7]; [11]
  cell count: 9300
[7]; [12]
  cell count: 10100
F380Y
  log fold change Tl+ flux: 0.0123 (inactive)
F380Y/beta1
  log fold change Tl+ flux: -0.00858 (inactive)
F380Y/beta2Delta
  log fold change Tl+ flux: -0.029 (inactive)
F380Y/beta4
  log fold change Tl+ flux: -0.0312 (inactive)
[8]
  log fold change Tl+ flux: 0.0123 (inactive)
R275C
  log fold change Tl+ flux: 0.0182 (inactive)
R275C/beta1
  log fold change Tl+ flux: -0.0441 (inactive)
R275C/beta2Delta
  log fold change Tl+ flux: 0.02 (inactive)
R275C/beta4
  log fold change Tl+ flux: -0.0148 (inactive)
R275C/Slo1WT/beta2
  log fold change Tl+ flux: -0.0117 (inactive)

## Cc1nnc(SCC2=C(C(=O)O)N3C(=O)C(NC(=O)Cn4cnnn4)C3SC2)s1 (centres undefined)
[1]
  parasite load remaining: 65.6% (inactive)
  viability: 110%
[6]
  mean signal: 235 (inactive)
[7]; [9]
  fold change: 0.923 (inactive)
[7]; [10]
  fold change: 1.36
[7]; [11]
  cell count: 10000
[7]; [12]
  cell count: 10800
F380Y
  log fold change Tl+ flux: -0.00444 (inactive)
F380Y/beta1
  log fold change Tl+ flux: -0.0723 (inactive)
F380Y/beta2Delta
  log fold change Tl+ flux: 0.025 (inactive)
F380Y/beta4
  log fold change Tl+ flux: 0.028 (inactive)
[8]
  log fold change Tl+ flux: 0.00509 (inactive)
R275C
  log fold change Tl+ flux: 0.00777 (inactive)
R275C/beta1
  log fold change Tl+ flux: 0.00195 (inactive)
R275C/beta2Delta
  log fold change Tl+ flux: 0.0237 (inactive)
R275C/beta4
  log fold change Tl+ flux: -0.0318 (inactive)
R275C/Slo1WT/beta2
  log fold change Tl+ flux: 0.0155 (inactive)
